Measurements as given in ChEMBL document CHEMBL3988442, “University of Dundee, Small-Polar-MMV Screening Library” (2021).

Test system: Trypanosoma cruzi
Experiment: Trypanosoma cruzi phosphomannomutase and mannose-1-phosphate guanylyltransferase assay
Assay type: functional
Set-up: scale not given: direction of the effect not stated beside the values
Conditions: 10 µM

SMILES	Percent Effect
O=C(c1cccnc1)N1C[C@@H]2CC[C@H](C1)N(Cc1cccc(Cl)c1F)C2	-0.588%
Cc1cc(-c2cnn(CCNC(=O)c3cccnc3)c2C2CC2)on1	-0.395%
N#Cc1ccc(NCCNc2ccc(C(F)(F)F)cn2)nc1	3.01%
Cc1nn(C)c(N(C)C)c1CNCc1cccc(CN(C)C(C)C)c1	3.03%
Cc1nnc(NC(=O)CN(C)CC2CCCN2c2cccnn2)s1 (configuration not stated)	-1.56%
Cc1cc(C(=O)NCc2cccnc2OC(C)C)no1	-5.19%
OC(CN1CCN(Cc2ccc(F)c(F)c2)CC1)C1CC1 (configuration not stated)	5.68%
Cc1noc(C(C)N2CCN(CCC(=O)N3CCCCC3)CC2)n1 (configuration not stated)	4.19%
CCc1nc2ccccc2c(=O)n1CC1(O)CCN(S(C)(=O)=O)CC1	1.58%
Cn1ccc(CN2CCC(CCc3ccc(O)cc3)CC2)cc1=O	3.38%
CCCNC(=O)N1CCN(Cc2cc(C)no2)CC1	6.07%
Cc1cccc(OCCC(=O)N2CCN(S(=O)(=O)N(C)C)CC2)c1C	0.661%
Cc1nc2n(n1)CC(NCc1cc(Cl)c3c(c1)OCCCO3)CC2 (configuration not stated)	5.51%
COC(=O)N1CCCN(C(=O)NCc2ccc(Cl)s2)CC1	0.308%
Cc1cc(C2CCCN(CCCNS(C)(=O)=O)C2)n[nH]1 (configuration not stated)	-0.283%
CC(C)CC(=O)N1CCCn2cnc(CN3CCCC3=O)c2C1	-3.23%
O=C(Nc1ccccn1)N(CCO)Cc1ccsc1	0.564%
CCSCCC(=O)Nc1ncn(CC(=O)NCc2ccccc2)n1	8.86%
OCCn1nccc1C1CCN(CCCOc2ccc(F)cc2)CC1	-0.28%

Biological target: T1, Arginase-2, mitochondrial (Homo sapiens) (UniProt P78540)
T1 sequence (whole entry): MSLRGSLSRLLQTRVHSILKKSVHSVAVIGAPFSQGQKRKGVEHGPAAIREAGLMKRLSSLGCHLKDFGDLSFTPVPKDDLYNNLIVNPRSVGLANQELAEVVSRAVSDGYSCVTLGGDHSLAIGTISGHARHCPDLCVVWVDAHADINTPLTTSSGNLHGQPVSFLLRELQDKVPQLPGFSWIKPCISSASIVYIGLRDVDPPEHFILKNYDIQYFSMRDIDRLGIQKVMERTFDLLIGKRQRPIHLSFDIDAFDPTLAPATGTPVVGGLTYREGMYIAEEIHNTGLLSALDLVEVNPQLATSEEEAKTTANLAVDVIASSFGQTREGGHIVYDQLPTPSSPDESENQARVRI
Experiment: in vitro enzyme assay to detect the production of urea directly proportional to the activity of Arginase II; note: in the data most compounds retested in dose-response had high values
Assay type: functional
Set-up: scale not given: direction of the effect not stated beside the values
Conditions: 33.3 µM

SMILES	Percent Effect
Cc1cnn(CC2CCCCN2CCC(=O)Nc2cc(C)on2)c1 (configuration not stated)	-1.07%
CNS(=O)(=O)Cc1ccc(CNC(=O)Nc2cn[nH]c2)cc1	1.52%
Cc1c(C(=O)NC(CN2CCCC2=O)c2ccccc2)cnn1C (configuration not stated)	6.9%
O=C(O)c1nnn(-c2ccc(F)c(F)c2)c1-c1ccncc1	4.73%
Cc1ccccc1CCNC(=O)C1CC(=O)N(CC(F)(F)F)C1 (configuration not stated)	-21.2%
CC(C)CN1CCCC2(CCN(C(=O)c3cnccn3)C2)C1 (configuration not stated)	-3.23%
O=C(NCC(F)(F)F)C1CSCN1S(=O)(=O)c1ccc(F)cc1 (configuration not stated)	-4.95%
CO[C@@H]1CC[C@H]2[C@H]1OCCN2C(=O)C1=CCCC1	16.1%
COCC1CN(Cc2ccc(C)o2)Cc2cn(C)nc21 (configuration not stated)	-18.5%
Cc1cc(NC(=O)CCc2ccsc2)n(C)n1	3.97%
O=C(Cc1ccc(O)c(Cl)c1)N1CCCCC1CCn1cccn1 (configuration not stated)	0.476%
Cc1cnn(CC(C)NCc2csc(-c3ccco3)n2)c1 (configuration not stated)	-3.66%
CCc1nnc2n1CCN(C(=O)c1ccc3nc(C)c(C)nc3c1)C2	-1.32%
Cc1cc(CN(C)C(=O)NC(C)c2nncn2C)no1 (configuration not stated)	35.8%
COC(=O)CS(=O)(=O)CCC(=O)N1CCCC1c1ccsc1 (configuration not stated)	-2.21%
CC(=O)N1CCN(S(=O)(=O)c2ccc(C)c(F)c2)CC1	9.47%
CN(C)C(=O)CN1C[C@@H]2CC[C@H](C1)N(Cc1cc(F)ccc1F)C2	-2.79%
Cc1nn(C)c(N(C)C)c1CNCc1cccnc1-n1cncn1	3.23%
Cn1ccnc1CN1CCCCC1Cn1cccn1 (configuration not stated)	0.215%
COc1cc(C(=O)N2CCC(c3n[nH]c(C4CC4)n3)CC2)ccc1C	2.37%

SMILES	Percent Effect
O=C(c1cccnc1)N1C[C@@H]2CC[C@H](C1)N(Cc1cccc(Cl)c1F)C2	5%
Cc1cc(-c2cnn(CCNC(=O)c3cccnc3)c2C2CC2)on1	-3.48%
N#Cc1ccc(NCCNc2ccc(C(F)(F)F)cn2)nc1	-1.53%
Cc1nn(C)c(N(C)C)c1CNCc1cccc(CN(C)C(C)C)c1	10.7%
Cc1nnc(NC(=O)CN(C)CC2CCCN2c2cccnn2)s1 (configuration not stated)	-1.67%
Cc1cc(C(=O)NCc2cccnc2OC(C)C)no1	4.41%
OC(CN1CCN(Cc2ccc(F)c(F)c2)CC1)C1CC1 (configuration not stated)	-1.82%
Cc1noc(C(C)N2CCN(CCC(=O)N3CCCCC3)CC2)n1 (configuration not stated)	-16.6%
CCc1nc2ccccc2c(=O)n1CC1(O)CCN(S(C)(=O)=O)CC1	7.66%
Cn1ccc(CN2CCC(CCc3ccc(O)cc3)CC2)cc1=O	-1.07%
CCCNC(=O)N1CCN(Cc2cc(C)no2)CC1	-2.16%
Cc1cccc(OCCC(=O)N2CCN(S(=O)(=O)N(C)C)CC2)c1C	-3.42%
Cc1nc2n(n1)CC(NCc1cc(Cl)c3c(c1)OCCCO3)CC2 (configuration not stated)	-1.44%
COC(=O)N1CCCN(C(=O)NCc2ccc(Cl)s2)CC1	-4.09%
Cc1cc(C2CCCN(CCCNS(C)(=O)=O)C2)n[nH]1 (configuration not stated)	-2.66%
CC(C)CC(=O)N1CCCn2cnc(CN3CCCC3=O)c2C1	1.74%
O=C(Nc1ccccn1)N(CCO)Cc1ccsc1	0%
CCSCCC(=O)Nc1ncn(CC(=O)NCc2ccccc2)n1	3.65%
OCCn1nccc1C1CCN(CCCOc2ccc(F)cc2)CC1	-2.88%

Biological target: T2, Proteasome subunit beta (Trypanosoma cruzi) (UniProt O96673)
T2 sequence (whole entry): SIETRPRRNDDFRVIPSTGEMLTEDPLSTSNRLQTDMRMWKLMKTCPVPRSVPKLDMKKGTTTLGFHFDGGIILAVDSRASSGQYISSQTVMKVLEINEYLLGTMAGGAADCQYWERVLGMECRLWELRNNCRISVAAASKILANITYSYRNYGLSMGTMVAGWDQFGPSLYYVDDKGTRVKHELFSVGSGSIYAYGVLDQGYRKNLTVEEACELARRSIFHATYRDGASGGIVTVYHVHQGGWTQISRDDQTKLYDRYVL
Experiment: Trypanosoma cruzi proteasome chymotrypsin-like activity (TcProtChymo) assay. Note: in the data most compounds retested in dose-response had high values.
Assay type: functional
Set-up: scale not given: direction of the effect not stated beside the values
Conditions: 9.37 µM

SMILES	Percent Effect
Cc1cnn(CC2CCCCN2CCC(=O)Nc2cc(C)on2)c1 (configuration not stated)	11.7%
CNS(=O)(=O)Cc1ccc(CNC(=O)Nc2cn[nH]c2)cc1	8.11%
Cc1c(C(=O)NC(CN2CCCC2=O)c2ccccc2)cnn1C (configuration not stated)	7.69%
O=C(O)c1nnn(-c2ccc(F)c(F)c2)c1-c1ccncc1	20.6%
Cc1ccccc1CCNC(=O)C1CC(=O)N(CC(F)(F)F)C1 (configuration not stated)	10.1%
CC(C)CN1CCCC2(CCN(C(=O)c3cnccn3)C2)C1 (configuration not stated)	3.13%
O=C(NCC(F)(F)F)C1CSCN1S(=O)(=O)c1ccc(F)cc1 (configuration not stated)	16.5%
CO[C@@H]1CC[C@H]2[C@H]1OCCN2C(=O)C1=CCCC1	7.49%
COCC1CN(Cc2ccc(C)o2)Cc2cn(C)nc21 (configuration not stated)	5.13%
Cc1cc(NC(=O)CCc2ccsc2)n(C)n1	17.7%
O=C(Cc1ccc(O)c(Cl)c1)N1CCCCC1CCn1cccn1 (configuration not stated)	10.9%
Cc1cnn(CC(C)NCc2csc(-c3ccco3)n2)c1 (configuration not stated)	10.1%
CCc1nnc2n1CCN(C(=O)c1ccc3nc(C)c(C)nc3c1)C2	20.7%
Cc1cc(CN(C)C(=O)NC(C)c2nncn2C)no1 (configuration not stated)	22.6%
COC(=O)CS(=O)(=O)CCC(=O)N1CCCC1c1ccsc1 (configuration not stated)	5.44%
CC(=O)N1CCN(S(=O)(=O)c2ccc(C)c(F)c2)CC1	13.1%
CN(C)C(=O)CN1C[C@@H]2CC[C@H](C1)N(Cc1cc(F)ccc1F)C2	20.6%
Cc1nn(C)c(N(C)C)c1CNCc1cccnc1-n1cncn1	12.9%
Cn1ccnc1CN1CCCCC1Cn1cccn1 (configuration not stated)	-1.03%
COc1cc(C(=O)N2CCC(c3n[nH]c(C4CC4)n3)CC2)ccc1C	-0.686%

SMILES	Percent Effect
O=C(c1cccnc1)N1C[C@@H]2CC[C@H](C1)N(Cc1cccc(Cl)c1F)C2	10.8%
Cc1cc(-c2cnn(CCNC(=O)c3cccnc3)c2C2CC2)on1	-1.09%
N#Cc1ccc(NCCNc2ccc(C(F)(F)F)cn2)nc1	10.7%
Cc1nn(C)c(N(C)C)c1CNCc1cccc(CN(C)C(C)C)c1	9.87%
Cc1nnc(NC(=O)CN(C)CC2CCCN2c2cccnn2)s1 (configuration not stated)	17.3%
Cc1cc(C(=O)NCc2cccnc2OC(C)C)no1	3.42%
OC(CN1CCN(Cc2ccc(F)c(F)c2)CC1)C1CC1 (configuration not stated)	8.16%
Cc1noc(C(C)N2CCN(CCC(=O)N3CCCCC3)CC2)n1 (configuration not stated)	9.68%
CCc1nc2ccccc2c(=O)n1CC1(O)CCN(S(C)(=O)=O)CC1	10.8%
Cn1ccc(CN2CCC(CCc3ccc(O)cc3)CC2)cc1=O	1.89%
CCCNC(=O)N1CCN(Cc2cc(C)no2)CC1	17.5%
Cc1cccc(OCCC(=O)N2CCN(S(=O)(=O)N(C)C)CC2)c1C	8.93%
Cc1nc2n(n1)CC(NCc1cc(Cl)c3c(c1)OCCCO3)CC2 (configuration not stated)	6.01%
COC(=O)N1CCCN(C(=O)NCc2ccc(Cl)s2)CC1	12.9%
Cc1cc(C2CCCN(CCCNS(C)(=O)=O)C2)n[nH]1 (configuration not stated)	-2.7%
CC(C)CC(=O)N1CCCn2cnc(CN3CCCC3=O)c2C1	-0.429%
O=C(Nc1ccccn1)N(CCO)Cc1ccsc1	11.2%
CCSCCC(=O)Nc1ncn(CC(=O)NCc2ccccc2)n1	25.1%
OCCn1nccc1C1CCN(CCCOc2ccc(F)cc2)CC1	-3.64%
